Assay outcomes as filed in PubChem BioAssay.
APEX1 inh – qHTS Assay for Inhibitors of the Human Apurinic/apyrimidinic Endonuclease 1 (APE1); AID 2517, 2012; recombinant APE1, TAMRA/BHQ-2 abasic DNA cleavage fluorescence; hit rate 0.35% among 350,000; DNA repair nuclease/redox regulator APEX1 (Homo sapiens), P27695; Potency, µM (top dose mostly 65.8 µM), inactives show at the top dose activity change, negative = inhibition, hits mostly inhibitors;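 also: potency is read from the fitted curve at half-maximal effect; plate controls were vehicle for no effect and reference inhibitor for full effect; nearly all actives have a fitted effect of over 55% in size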
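Incision of a quenched TAMRA/BHQ-2 THF abasic-site duplex (50 nM) by 0.75 nM APE1, after 15 min compound preincubation, measured as fluorescence increase over three 60 s reads. Values normalized to buffer, DMSO and NSC13755 control wells.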
PI5P4K alpha inh – qHTS for Inhibitors of phosphatidylinositol 5-phosphate 4-kinase (PI5P4K). hit rate 1.2% among 330,000. Phosphatidylinositol 5-phosphate 4-kinase type-2 alpha (Homo sapiens), P48426. AID 652105, 2013. max response, %. PI5P4Kalpha enzyme, ADP-Glo luminescence, 60 min; hits give low values; active = max response of -50% or lower; inconclusive = between -30% and -50%; inactive = -30% or higher; also: value at the top dose of about 77 µM
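qHTS, 1536-well: enzyme/substrate mix, compound by pin tool, 5 microM ATP final; RT 60 min; ADP-Glo reagents 1 (45 min) then 2 (30 min); luminescence.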
GCN5L2 inh – qHTS Assay for Inhibitors of GCN5L2 | hit rate 0.21% among 390,000 | AID 504327, 2011 | Histone acetyltransferase KAT2A (Homo sapiens), Q92830 | GCN5L2 HAT assay, ThioGlo1 CoA-SH fluorescence | Potency, µM (doses to about 58.9 µM), without a hit: top-dose activity change, negative = inhibition, most hits filed as inhibitors; also: potency is read from the fitted curve at half-maximal effect
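GCN5L2 (20 nM) in 50mM HEPES pH 7.5, 0.1mM EDTA, 0.01% Tween-20 preincubated 15 min with compounds at room temperature. Reaction started with H3(1-25) 75uM, acetyl-CoA 70uM, ThioGlo1 50uM; CoA-thiol fluorescence (Ex340/Em540) read at 0 and 20 min.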
BLM inh-1 – qHTS Assay for Inhibitors of Bloom's syndrome helicase (BLM). Potency, µM (highest dose often 56.1 µM), without a hit: top-dose activity change, negative = inhibition, most hits filed as inhibitors. hit rate 0.2% among 350,000. RecQ-like DNA helicase BLM (Homo sapiens), P54132. recombinant BLM DNA unwinding, fluorescence dequenching;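 also: potency is read from the fitted curve at half-maximal effect; plate controls were vehicle for no effect and no enzyme for full effect; nearly all actives have a fitted effect of over 35% in size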
Target sequence (P54132 whole entry, looked up): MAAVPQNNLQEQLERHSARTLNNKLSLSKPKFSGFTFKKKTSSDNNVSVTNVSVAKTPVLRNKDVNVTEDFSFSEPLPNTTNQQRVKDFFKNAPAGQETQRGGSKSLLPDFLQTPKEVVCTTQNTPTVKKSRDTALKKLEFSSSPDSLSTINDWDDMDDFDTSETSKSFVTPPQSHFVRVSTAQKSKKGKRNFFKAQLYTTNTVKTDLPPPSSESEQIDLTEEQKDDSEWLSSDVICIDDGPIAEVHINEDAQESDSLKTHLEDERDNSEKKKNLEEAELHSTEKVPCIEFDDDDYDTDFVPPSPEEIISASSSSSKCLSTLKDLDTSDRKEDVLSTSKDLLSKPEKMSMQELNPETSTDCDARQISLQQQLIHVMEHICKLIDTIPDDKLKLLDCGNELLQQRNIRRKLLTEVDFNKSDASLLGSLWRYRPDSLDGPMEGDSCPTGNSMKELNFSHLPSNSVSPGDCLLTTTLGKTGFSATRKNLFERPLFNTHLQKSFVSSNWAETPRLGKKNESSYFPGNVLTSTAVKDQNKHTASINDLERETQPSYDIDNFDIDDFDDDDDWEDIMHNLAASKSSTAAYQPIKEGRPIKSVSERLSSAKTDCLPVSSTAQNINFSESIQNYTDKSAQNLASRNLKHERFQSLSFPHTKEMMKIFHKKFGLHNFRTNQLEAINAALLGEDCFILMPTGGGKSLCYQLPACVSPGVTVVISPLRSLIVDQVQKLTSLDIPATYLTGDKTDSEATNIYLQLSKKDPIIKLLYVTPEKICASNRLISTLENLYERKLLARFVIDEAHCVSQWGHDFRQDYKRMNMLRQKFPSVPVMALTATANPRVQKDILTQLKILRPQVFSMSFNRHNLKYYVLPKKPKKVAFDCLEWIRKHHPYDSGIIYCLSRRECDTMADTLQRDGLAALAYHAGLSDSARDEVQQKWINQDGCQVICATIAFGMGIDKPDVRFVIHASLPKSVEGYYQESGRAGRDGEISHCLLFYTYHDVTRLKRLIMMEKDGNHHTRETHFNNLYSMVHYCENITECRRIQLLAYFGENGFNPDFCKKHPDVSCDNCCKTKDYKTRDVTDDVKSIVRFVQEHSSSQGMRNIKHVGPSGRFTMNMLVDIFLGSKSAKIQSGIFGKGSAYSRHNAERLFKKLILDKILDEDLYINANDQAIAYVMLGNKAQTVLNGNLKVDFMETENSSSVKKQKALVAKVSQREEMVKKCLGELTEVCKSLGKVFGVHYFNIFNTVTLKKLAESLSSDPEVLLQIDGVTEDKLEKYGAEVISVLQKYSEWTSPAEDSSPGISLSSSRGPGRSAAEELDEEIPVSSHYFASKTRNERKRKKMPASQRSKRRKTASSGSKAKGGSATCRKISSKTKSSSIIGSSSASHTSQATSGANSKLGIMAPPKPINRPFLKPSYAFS
FEN1 inh – qHTS Assay for the Inhibitors of Human Flap endonuclease 1 (FEN1). Recombinant FEN1 flap cleavage, fluorescence, 15 min. Potency, µM (series often up to 114 µM), for inactives: at the top dose activity change, negative = inhibition, usual class: inhibitors. hit rate 0.35% among 390,000. AID 588795, 2011; also: potency is read from the fitted curve at half-maximal effect; nearly all actives have a fitted effect of over 65% in size
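Recombinant FEN1 (10 nM) was preincubated with pin-transferred compounds for 15 min at room temperature, then flap DNA substrate (50 nM final) was added. Plates were read at 0 and 15 min, and normalized concentration–response data were fitted to a four-parameter Hill equation.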
RECQ1 inh-1 – qHTS Assay for Inhibitors of RecQ-Like Dna Helicase 1 (RECQ1); RECQ1 DNA unwinding, red fluorescence kinetic read; Potency, µM (doses to about 57.3 µM), for the others: at the highest dose activity, negative = inhibition, usual class: inhibitors; hit rate 0.54% among 240,000; AID 2549, 2010;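 also: potency is read from the fitted curve at half-maximal effect; plate controls were vehicle for no effect and no enzyme for full effect; nearly all actives have a fitted effect of over 30% in size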
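RECQ1T1 50 nM; forked duplex (20 bp + 30-nt ss tails) 200 nM, ATP 2 mM final; pH 8.0, 2 mM MgCl2, 2.5 ug/ml poly(dI-dC); 15 min compound preincubation; discontinuous kinetic read over 2 h at RT.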
BLM inh-2 – qHTS Confirmation Assay for Inhibitors of Bloom's syndrome helicase (BLM); shares compounds with BLM inh-1; BLM DNA unwinding, fluorescence quenching, biochemical; Potency, µM, for the others: max response, negative = inhibition, hits mostly inhibitors; hit rate 40% among 220; AID 2585, 2010;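 also: strand separation dequenches TAMRA so unwinding raises red fluorescence; potency is read from the fitted curve at half-maximal effect; series mostly up to about 69 µM; nearly all actives have a fitted effect of over 45% in size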
RECQ1 inh conf – Confirmation qHTS Assay for Inhibitors of RecQ-Like Dna Helicase 1 (RECQ1). hit rate 28% among 610. RECQ1 helicase DNA unwinding, fluorescence. shares compounds with RECQ1 inh-1. AID 2708, 2010. Potency, µM (top dose mostly 229 µM), for the others: at the highest dose activity change, negative = inhibition, most hits filed as inhibitors; also: potency is read from the fitted curve at half-maximal effect; nearly all actives have a fitted effect of over 45% in size
RECQ1 inh-2 – Confirmation qHTS Assay for Inhibitors of RecQ-Like Dna Helicase 1 (RECQ1) - Round 2 Cherry Picks. shares compounds with RECQ1 inh-1. recombinant RECQ1 DNA unwinding, red fluorescence. Potency, µM (highest dose often 119 µM), without a hit: at the top dose activity, negative = inhibition, most hits filed as inhibitors. hit rate 15% among 1,100. AID 504841, 2011; also: potency is read from the fitted curve at half-maximal effect; nearly all actives have a fitted effect of over 50% in size
* = called active by the depositor; i = inactive; ? = inconclusive; nt = no result shown; ! = a repeat was not active; [ ] = dose if it differs, or a comment. Rows were chosen to be rich in hits. Some 1.5% of all compounds tested hit in one or more screens of this group. Unless noted, calls follow the shape of the dose curve; as a rule, active = well fitted curve in the direction sought with a large enough effect; inconclusive = small, poorly fitted or top-dose-only effect, or another doubt; inactive = no such curve, though single readings can be large; an effect the other way counts as inactive or inconclusive. Unless noted, % is scaled to controls: 0 for no effect and ±100 for the full control effect.

SMILES	APEX1 inh	PI5P4K alpha inh	GCN5L2 inh	BLM inh-1	FEN1 inh	RECQ1 inh-1	BLM inh-2	others
O=c1cc(/C=C/c2ccc([N+](=O)[O-])cc2)c2ccccc2[nH]1	nt	nt	nt	nt	-10%	nt	nt
O=C(NCc1ccccn1)C1(C(F)(F)F)C/C(=C\Cc2ccccc2)CCCO1 (stereo not drawn)	-4%	nt	nt	-2%	-15%	0%	nt
COc1ccc(Cc2nc3ccccc3n2CC(=O)N/N=C/c2ccc(C)cc2O)cc1OC	-4%	-11	-23%	10µM*	?	9%	?
CCOc1ccc2nc3cc(NCc4ccc(OC)cc4)ccc3c(N)c2c1	-22%	?	-3%	14µM*	22µM*	nt	7.3µM*
O=C(CSc1nc(O)cc(=O)[nH]1)Nc1ccc2c(c1)CCC2	16%	nt	-17%	22µM*	?	-13%	3%
Cc1cc(C(F)(F)F)nn1Cc1n[nH]c(=S)n1-c1ccc(Cl)cc1	2%	9	1%	-1%	10%	-7%	nt
CCCCn1c(=O)[nH]c2nc3cc(N)ccc3nc2c1=O	13%	-66*	-19%	5.6µM*	?	-9%	?
OC(C[n+]1cccc(Br)c1)c1ccccc1 (stereo not drawn)	nt	nt	nt	nt	17%	nt	nt
CCCCOc1ccc(C2=NC(c3ccncc3)=Nc3ccc(OCC)cc3N2)cc1	nt	nt	-16%	-16%	-8%	nt	nt
Cc1ccsc1CNc1ncnc2ccc(-c3c(C)noc3C)cc12	?	nt	1%	-6%	?	-5%	nt
Nc1ncnc2c1ncn2COC(CO)CO	nt	nt	nt	nt	-2%	nt	nt	RECQ1 inh conf=-6%[69.1 µM]
Fc1ccc(CCNc2ncnc3nc[nH]c23)cc1	nt	nt	nt	nt	-11%	nt	nt
C=CCn1c(=O)n([C@@H]2O[C@H](CO)[C@@H](O)[C@H]2O)c2nc(N)[nH]c(=O)c21	-1%	nt	nt	nt	nt	nt	nt
COc1ccc(OC)c(-c2csc(NC(=O)Cc3ccc(F)cc3)n2)c1	60%	21	-9%	-15%	-20%	nt	nt
CCOc1ccc(CCNC(=O)c2nc(-c3cccc(F)c3)n3c2CCCCC3)cc1OCC	nt	nt	-14%	0.16µM*	-12%	nt	-7%
CCOC(=O)c1ccc(CC(=O)c2oc3cc(O)ccc3c2C)o1	-3%	nt	-9%	-14%	-13%	-4%	nt
Cc1ccc(-c2nc3c(c(SCC(=O)Nc4cccc(C(=O)O)c4)n2)Cc2cccc(C)c2O3)cc1	1.9µM*	nt	?	4.5µM*	?	nt	14µM*	RECQ1 inh conf=6.5µM*
CC(C)=CCOc1ccc(/C=C/C(=O)c2ccc(OCC=C(C)C)cc2OCC(=O)O)cc1	4%	nt	10µM*	16µM*	nt	i	?
O=c1oc2ccccc2c2oc3cc(O)c(O)cc3c12	?	-64*	-18%	10µM*!	45µM*	25µM*	nt	RECQ1 inh-2=35µM*
C/C(=N\OCc1nc2ccccc2c(=O)n1/N=C/c1cc(C)cc([N+](=O)[O-])c1O)c1ccccc1	0%	0	-19%	-4%	-16%	?	nt
COc1cc2oc(=O)ccc2cc1O	9%	nt	0%	4%	nt	8%	nt
NC(=S)n1[nH]c(-c2ccc([N+](=O)[O-])cc2)c(N=Nc2ccc(O)cc2)c1=O	5%	-28	4%	-5%	-19%	-5%	nt
O=C(CSc1nc(-c2ccccc2)nc2c1Cc1ccccc1O2)Nc1ccc(C(=O)O)cc1	1%	-63*	28µM*	10µM*	?	8.9µM*	13µM*	RECQ1 inh conf=4%[69.1 µM]
CCOc1ccc(C(=O)Nc2ccc(-c3nc4ccccc4[nH]3)cc2)cc1[N+](=O)[O-]	0%	-4	-3%	-15%	4%	7.9µM*	?	RECQ1 inh conf=?;RECQ1 inh-2=?
CCOC(=O)c1sc2nc3c(SCC(=O)O)cc(C(=O)c4ccccc4O)cn3c(=O)c2c1C	?	4	-10%	-16%	?	-12%	nt
